FBW7 act: FBW7 E3 ligase activators, primary screen, biochemical, AlphaScreen, human; F-box/WD repeat-containing protein 7 (Homo sapiens), Q969H0; 0.13% of 650,000 active; AlphaScreen FBW7–phospho-cyclin E peptide binding, activator screen; AID 1259310, 2017; normalized activity (activation), % at 26.1 µM; in the data active means normalized activity above about 1.9%;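 further: purified mutant Fbw7 with reduced substrate affinity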
TEAD-YAP inh: TEAD-YAP interaction inhibition, primary screen, TEAD-YAP interaction inhibitor project, luminescence, HEK-TIYL cells | 1.4% of 640,000 active | AID 1259422, 2018 | inhibition, % at 9.12 µM | TEAD-Gal4/YAP UAS-luciferase luminescence; in the data active means inhibition above about 32%;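 further: 0% = median of test compound wells and 100% = reference inhibitor wells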
GPR151 ag: activators of human GPR151, primary screen, cell-based, PathHunter beta-arrestin, luminescence; activation, % at 11.2 µM; 1% of 650,000 active; PathHunter beta-arrestin GPR151 cells; G-protein coupled receptor 151 (Homo sapiens), Q8TDV0; in the data active means activation above about 4.9%;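 further: 0% = median of compound wells and 100% = cells with positive control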
Target sequence (Q8TDV0 whole entry, looked up): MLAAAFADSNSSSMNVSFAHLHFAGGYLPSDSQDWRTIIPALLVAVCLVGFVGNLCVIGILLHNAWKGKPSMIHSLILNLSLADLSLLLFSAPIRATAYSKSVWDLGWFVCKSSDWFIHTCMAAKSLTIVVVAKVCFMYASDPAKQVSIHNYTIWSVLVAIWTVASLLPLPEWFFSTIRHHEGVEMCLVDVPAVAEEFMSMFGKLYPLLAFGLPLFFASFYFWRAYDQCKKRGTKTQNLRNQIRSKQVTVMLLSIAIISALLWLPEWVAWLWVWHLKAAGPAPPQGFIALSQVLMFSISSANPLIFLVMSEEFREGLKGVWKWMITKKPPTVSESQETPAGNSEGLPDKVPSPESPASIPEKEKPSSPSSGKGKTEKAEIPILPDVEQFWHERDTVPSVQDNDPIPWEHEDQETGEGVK
MITF primary: MITF inhibitors, primary screen, biochemical, AlphaScreen, human. AID 1259374, 2018. AlphaScreen MITF homodimerization, bead proximity signal. inhibition, % at 2.6 µM. Microphthalmia-associated transcription factor (Homo sapiens), O75030. 0.91% of 650,000 active; in the data active means inhibition above about 50%;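 further: 0% = vehicle wells with protein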
GPR151 conf act: GPR151 activators, triplicate retest, confirmation, cell-based, PathHunter beta-arrestin, luminescence | GPR151 PathHunter beta-arrestin cells, 90 min; % of EA-reagent control over plate median | shares compounds with GPR151 ag | 6,700 tested, under 10 active | AID 1508609, 2020 | activation, % at 11.2 µM;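 active means mean percent activation across replicates above the confirmation screen cutoff of 4.91%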
GPR119 ag: GPR119 activators in beta-arrestin cells, counter-screen for GPR151 activator project, cell-based, PathHunter beta-arrestin, luminescence, triplicate; shares compounds with GPR151 ag; 90 min; 0 = compound-well median, 100 = enzyme-acceptor control; activation, % at 11.2 µM; 0.3% of 6,700 active; AID 1508611, 2020;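 active means mean percent activation in the counterscreen above 29.09%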;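 further: counterscreen on off-target GPR119 to flag nonselective hits from the GPR151 activator screen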
* hit, by the source's call; x = not tested or not shown; ! = not active in a repeat. A selection: hits, their analogues and other compounds. The true share with any hit is near 3.5%.

SMILES	FBW7 act	TEAD-YAP inh	GPR151 ag	MITF primary	GPR151 conf act	GPR119 ag
CC(=O)c1ccc(NC(=O)Nc2ccc(NS(=O)(=O)c3ccc(C)cc3)cc2)cc1	0	13	0	15	x	x
COc1ccc(C(=O)NCc2ccc(C(=O)NCCCN3CCOCC3)cc2)cc1OC	0	9	-1	2	x	x
O=C(O)C(Cc1ccccc1)NS(=O)(=O)c1ccccc1F (stereo unspecified)	0	4	0	10	x	x
Cc1ccccc1NC(=O)CN(c1ccc(Cl)cc1C)S(C)(=O)=O	0	-3	5.3*	1	1	14
COc1ccc(OC)c(CNCc2ccco2)c1	0	4	1	4	x	x
O=C(CCC(=O)Nc1ccc(I)cc1)N/N=C/c1ccc(F)cc1	0	1	6.6*	5	-1	-14
COc1ccc(CCNC(=O)C(OC(=O)CCl)c2ccccn2)cc1OC (stereo unspecified)	0	4	-2	19	x	x
Cn1c(=O)c2c(nc(N3CCCCCC3)n2CCc2ccccc2)n(C)c1=O	0	-7	5.0*	-11	2	8
CC(NC(=O)C12CC3CC(CC(C3)C1)C2)C(=O)N1CCOCC1 (stereo unspecified)	-1	-1	5.0*	-5	-1	-7
CSCCNCc1c(C(=O)N2CCCCC2)nc2c(C)cccn12	0	-1	9.0*	5	0	3
CC(=O)Nc1ccc(Nc2cc(C)nc(NCCCN3CCCC3=O)n2)cc1	0	-5	5.6*	8	-1	-8
Nc1nc(Nc2ccccc2)cc(-c2cccs2)n1	0	-57	6.2*	7	0	0
O=C1C2C3CCC(C3)C2C(=O)N1c1ccc(OS(=O)(=O)c2ccccc2)cc1 (stereo unspecified)	0	-37	7.6*	-12	0	-7
CCCCCCNc1nc(Nc2ccc(I)cc2)nc(N2CCOCC2)n1	0	4	0	4	x	x
Cc1ncc(CN2CCC3(CC2)NC(=O)c2ccccc2O3)n1C	0	5	4.9*	23	0	-4
O=C1C(=O)N(CCN2CCOCC2)C(c2cccnc2)/C1=C(/O)c1ccc(S(=O)(=O)N2CCOCC2)cc1 (stereo unspecified)	0	3	6.5*	14	1	3
CCN(CC)C(=O)CSc1nnc(COc2ccc(Cl)c(C)c2)o1	0	-6	-1	9	x	x
CCOC(=O)c1c(NC(=O)CSc2nc3ccccc3[nH]2)sc2c1CCCC2	0	-24	6.3*	2	0	0
CC(=O)c1cccc(NC(=O)COc2ccc(C)cc2Br)c1	0	-41	-1	5	x	x
O=C(c1ccc(Cl)cc1)c1ccc(NC(=O)c2cc(Br)cc(Br)c2O)cc1Cl	0	-5	-2	-3	x	x
CSc1nnc(C)c(=O)n1COC(=O)c1cc2ccccc2o1	0	9	7.5*	10	-1	1
O=C(O)c1cccc(N2C(=O)c3ccccc3C2=O)c1	1	-1	1	1	x	x
COc1ccc2cc(CN(CCCO)C(=O)c3ccc(C)cc3)c(=O)[nH]c2c1	0	-4	5.5*	4	1	6
CCC(=O)N=c1sc2cc(F)cc(F)c2n1C	0	2	8.1*	12	0	-3
CC(C)CN(CC(C)C)S(=O)(=O)c1ccccc1[N+](=O)[O-]	0	-5	1	-4	x	x
CC(=O)c1ccc(NCCC(=O)c2ccc(C)cc2)cc1	0	-16	-1	-5	x	x
Cc1ccc(C(=O)Nc2ncc(Cc3cccc(Cl)c3Cl)s2)cc1	0	0	1	-1	x	x
N#Cc1cc2cc3c(cc2nc1SCC(=O)Nc1ccc(F)cc1)OCCO3	0	7	6.2*	-8	0	-10
CCCCCCCC(=O)N/N=C/c1ccccc1OC	0	6	17*	-4	-1	-8
CCOC(=O)c1cnc2c(OC)cccc2c1NCCc1ccccc1	0	0	0	-5	x	x
